The nature of assay [1]: qHTS profiling of the MIPE4 collection as inhibitors of Plasmodium falciparum (3D7) proliferation (AID 743344; call rule not given here;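 note: scaled between DMSO vehicle wells and 0.29 µM artemisinin as full inhibition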). The following applies: P. falciparum 3D7 in erythrocytes, SYBR Green DNA fluorescence, 72 h; at 28.5 µM unless noted. The method, boiled down:
(§1)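 Erythrocytes infected with P. falciparum (0.3% parasitemia, 2.5% hematocrit) incubated with compounds 72 h at 37 C, 5% CO2. Lysis with saponin/Triton buffer containing SYBR Green I, overnight at room temperature in the dark; DNA fluorescence (485/535 nm) normalised to 0.29 uM artemisinin and DMSO.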
Background: In qHTS, concentration-response curves come from the screen itself.

Assay [2] in a line: qHTS profiling of the MIPE4 collection as inhibitors of Plasmodium falciparum (DD2) proliferation (AID 743345; call rule not given here). The following applies: P. falciparum Dd2 in erythrocytes, SYBR Green DNA, 72 h; at 28.5 µM unless noted. An outline of the steps: as §1
Assay [3] in a line: qHTS profiling of the MIPE4 collection as inhibitors of Plasmodium falciparum (DD2) proliferation (Rep 2) (AID 743346; call rule not given here). The settings on record: P. falciparum Dd2 in erythrocytes, SYBR Green DNA, 72 h; at 28.5 µM unless noted. The method, boiled down:
as §1

A short description of assay [4]: qHTS for Inhibitors of the Functional Ribonucleoprotein Complex (vRNP) of Lassa (LASV) Arenavirus: LASV Primary Screen - GLuc reporter signal (AID 1347082; calls by dose curve; tested in HEK293 reporter line; note: % is set by controls: 0 for no effect and ±100 for the full control effect; nearly all actives have a fitted effect of over 60% in size). The settings on record: LASV minigenome vRNP, Gaussia luciferase reporter; series mostly up to 57.5 µM.
Assay [5] in a line: qHTS for Inhibitors of the Functional Ribonucleoprotein Complex (vRNP) of Lassa (LASV) Arenavirus: Viability assay - alamar blue signal for LASV Primary Screen (AID 1347083; calls by dose curve; tested in HEK293 reporter line; note: nearly all actives have a fitted effect of over 80% in size; note: potency is the fitted concentration of half-maximal effect). The following applies: cell viability, alamar blue fluorescence (LASV minigenome counter-screen); series mostly up to 57.5 µM.
The nature of assay [6]: qHTS for Inhibitors of the Functional Ribonucleoprotein Complex (vRNP) of Lymphocytic Choriomeningitis Arenaviruses (LCMV): Viability assay - alamar blue signal for LCMV Primary Screen (AID 1347085; calls by dose curve; tested in HEK293 reporter line; note: nearly all actives have a fitted effect of over 80% in size; note: potency is the fitted concentration of half-maximal effect). The following applies: alamar blue viability counter-screen, LCMV vRNP screen cells; series mostly up to 57.5 µM.
For assay [7], the target named is Nucleoprotein (Lymphocytic choriomeningitis virus (strain Armstrong)) (UniProt P09992). The assay is described as follows: qHTS for Inhibitors of the Functional Ribonucleoprotein Complex (vRNP) of Lymphocytic Choriomeningitis Arenaviruses (LCMV): LCMV Primary Screen - GLuc reporter signal (AID 1347086). Note: % is set by controls: 0 for no effect and ±100 for the full control effect; nearly all actives have a fitted effect of over 70% in size. The following applies: LCMV minigenome vRNP cell assay, Gaussia luciferase reporter; series mostly up to 57.5 µM.
Chain of Nucleoprotein (Lymphocytic choriomeningitis virus (strain Armstrong)) (P09992 whole entry, looked up): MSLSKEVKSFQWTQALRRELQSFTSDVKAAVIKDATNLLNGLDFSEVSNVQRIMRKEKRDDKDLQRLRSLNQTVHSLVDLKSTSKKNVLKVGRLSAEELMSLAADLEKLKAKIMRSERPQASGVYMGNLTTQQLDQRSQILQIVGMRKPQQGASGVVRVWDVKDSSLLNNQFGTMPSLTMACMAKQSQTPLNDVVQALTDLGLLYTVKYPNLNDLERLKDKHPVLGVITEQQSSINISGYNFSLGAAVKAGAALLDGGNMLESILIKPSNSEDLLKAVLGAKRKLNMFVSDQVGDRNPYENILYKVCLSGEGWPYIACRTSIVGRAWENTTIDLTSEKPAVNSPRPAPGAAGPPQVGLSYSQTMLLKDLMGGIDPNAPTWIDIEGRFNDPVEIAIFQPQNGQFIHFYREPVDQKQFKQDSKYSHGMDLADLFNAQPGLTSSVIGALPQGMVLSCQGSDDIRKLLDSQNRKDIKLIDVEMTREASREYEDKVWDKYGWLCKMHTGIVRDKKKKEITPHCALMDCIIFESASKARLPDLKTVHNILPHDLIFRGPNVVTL

Assay [8] in a line: Primary qHTS to identify inhibitors of SARS-CoV-2 cell entry (AID 1645846). Note: nearly all actives have a fitted effect of over 45% in size. Note: potency is the fitted concentration of half-maximal effect. The settings on record: SARS-CoV-2 pseudovirus cell entry assay, luminescence; activity change, negative = inhibition: at 57.1 µM (top of the series) unless noted; series mostly up to 57.1 µM. An outline of the steps:
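Data are normalized to wells receiving SARS-CoV-2-S pseudoparticles and those given bald particles. Entry signal was luciferase luminescence in stable hACE2 Expi293F cells, 48 hr post-infection, after 1 hr compound pretreatment.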

Assay [9] is described as follows: VSVG counterscreen qHTS to identify inhibitors of SARS-CoV-2 cell entry (AID 1645847). Note: potency is the fitted concentration of half-maximal effect; nearly all actives have a fitted effect of over 65% in size. The following applies: VSV-G pseudotyped particle entry, luciferase; series mostly up to 57.2 µM. The method, boiled down:
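Counterscreen using VSV-G (not spike) pseudotyped MLV particles on ACE2-expressing Expi293F cells after 1 h compound preincubation; infection ran 48 h at 37 °C. Data normalized to VSV-G PP and bald-PP wells.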
For orientation: Counterscreens check selectivity or assay interference.

The nature of assay [10]: Confirmatory qHTS for VERO E6 Cytotoxicity Assay: Counterscreen for SARS-CoV-2 CPE Assay (AID 1508605). Note: potency is the fitted concentration of half-maximal effect; nearly all actives have a fitted effect of over 60% in size. The following applies: cell viability luminescence; series mostly up to 20 µM.

Records with an inconclusive call do not appear. Calls of active or inactive are those of the source. Unless noted, calls come from the whole dose curve.

In assay [1], `C[C@H]1[C@H](NC(=O)C(=NOC(C)(C)C(=O)O)c2csc(N)n2)C(=O)N1S(=O)(=O)O` gave a parasite growth, % of DMSO control of 97.7%. The compound further showed a parasite growth remaining, % of DMSO control (lower = more inhibition) in [2] of 91.7%. In assay [3], the parasite growth, % of control (lower = inhibition) is 91.7%. For the same compound, the Potency result in assay [4], in [5], in assay [6] and in [7] was “inactive” throughout.
Turning to `Nc1ccc(C(=O)Nc2cccc(-c3nc(N4CCOCC4)c4oc5ncccc5c4n3)c2)cn1`, in assay [4], the Potency result is “inactive”. For the same compound, the Potency is 1220 nM (active) in assay [5], 968 nM (active) in assay [6], 891 nM (active) in [8] and 4.8 nM (active) in [9].
Compound `C[C@H](CCC(=O)O)[C@H]1CCC2C3CC[C@@H]4C[C@H](O)CC[C@]4(C)C3CC[C@@]21C` (stereo partly drawn) registered a parasite growth, % of DMSO control in assay [1] of 97.3%. In [3], this compound yielded a parasite growth, % of control (lower = inhibition) of 65%. Also, the Potency result in assay [4], in [5], in assay [6] and in [7] was “inactive” throughout.
As for `Cc1c(CCOc2ccc(C(=O)O)cc2)c2cc(Cl)ccc2n1C(c1ccccc1)c1ccccc1`, the Potency entry in [4], in assay [5] and in assay [6] was “inactive” each time. Also, the Potency in assay [10] was 12600 nM (active). The activity change, negative = inhibition in assay [8] is -34.5%.

The record behind these values is PubChem BioAssay (NCATS).
